Counter-ions that a name gives are not always drawn.
System: thyroid hormone receptor (endogenous TRα and TRβ)
Parameters: species or system GH3-TRE-Luc (rat pituitary); GH3-TRE-Luc luciferase reporter, antagonist mode against 1 nM T3, loss of signal, qHTS
Settings: read-out: Average AC50 (uM) GH3-TRE-Antag, antagonist mode, 1 nM T3, no GH3 cytotoxicity hit

SMILES | AC50 [µM]
CC1=CC(C)(C)Nc2ccccc21 [1,2-Dihydro-2,2,4-trimethylquinoline, polymer] | 28
CCC(=O)Oc1ccc(/C(CC)=C(\CC)c2ccc(OC(=O)CC)cc2)cc1 [Diethylstilbestrol dipropionate] | 56.1
OC[C@H](Cc1cccc(O)c1)[C@H](CO)Cc1cccc(O)c1 [(-)-Enterodiol] | > 90
CCCCC(CC)C(=O)OCCOCCOCCOCCOC(=O)C(CC)CCCC (stereo not drawn) [Tetraethylene glycol di(2-ethylhexanoate)] | 82.3
CC(C)(O)C(=O)Nc1ccc([N+](=O)[O-])c(C(F)(F)F)c1 [Hydroxyflutamide] | > 70
O=C(O)c1cc(Cl)cc(Cl)c1O [3,5-Dichlorosalicylic acid] | 68.6
C/C=C1/C(=O)C[C@H]2[C@@H]3CCC4=CC(=O)CC[C@]4(C)[C@H]3CC[C@]12C [Guggulsterone E] | 18
CC(=O)O[C@H]1CC[C@@]2(C)C(=CC[C@@H]3[C@@H]2CC[C@]2(C)C(c4cccnc4)=CC[C@@H]32)C1 [Abiraterone acetate] | 50
CC[C@H]1OC(=O)[C@H](C)C(=O)[C@H](C)[C@@H](O[C@@H]2O[C@H](C)C[C@H](N(C)C)[C@H]2O)[C@](C)(OC)C[C@@H](C)C(=O)[C@H](C)[C@H]2N(CCCCn3cnc(-c4cccnc4)c3)C(=O)O[C@]12C [Telithromycin] | 22.2
CCCCCC[C@@H](O)C/C=C\CCCCCCCC(=O)O [Potassium ricinoleate] | 31.8
CC1=CC[C@H](C(C)C)C=C1 [(R)-alpha-Phellandrene] | 54.5
CCOC(CN1CCN(CC(C)C(=O)c2ccccc2)CC1)c1ccccc1 (stereo not drawn) [Eprazinone dihydrochloride] | 32.1
O=C(Nc1ccccc1)c1ccccc1O [Salicylanilide] | 48.9
O=C(O)c1ccccc1Nc1cccc(C(F)(F)F)c1 [Flufenamic acid] | 29.6
CC1(C)C2=CCCC(C)(C)[C@]23CC[C@H]1C3 [(-)-Isolongifolene] | 54.9
COc1cccc(N)c1 [3-Methoxyaniline] | 80.8
COc1ccccc1/C=C/C=O [trans-2-Methoxycinnamaldehyde] | 47.6

SMILES | AC50 [µM]
C[C@H]1O[C@@H](O[C@H]2[C@@H](O)C[C@H](O[C@H]3[C@@H](O)C[C@H](O[C@H]4CC[C@@]5(C)[C@H](CC[C@@H]6[C@@H]5CC[C@]5(C)[C@@H](C7=CC(=O)OC7)CC[C@]65O)C4)O[C@@H]3C)O[C@@H]2C)C[C@H](O)[C@@H]1O [Digitoxin] | 40
NC1CCN(c2nc3c(cc2F)c(=O)c(C(=O)O)cn3-c2ccc(F)cc2F)C1 (stereo not drawn) [Tosufloxacin toluenesulfonic acid] | 21.1
Brc1ccc(Oc2ccccc2)cc1 [p-Bromodiphenyl ether] | 44.7
Cc1ccccc1C(=O)Nc1cccc(OC(C)C)c1 [Mepronil] | 48.2
C#C[C@]1(OC(C)=O)CC[C@H]2[C@@H]3CCC4=CC(=O)CC[C@@H]4[C@H]3CC[C@@]21C [Norethindrone acetate] | 10
CCC(C)(C)c1ccc(O)cc1 [4-(2-Methylbutan-2-yl)phenol] | > 50
NC(N)=NCc1cccc(I)c1 [3-Iodobenzylguanidine hemisulfate] | 16.3
O=C1CCCCCCCCCCOCCCCO1 [12-Oxahexadecanolide] | 43.5
C=C/C(C)=C/C/C=C(\C)CCC=C(C)C [alpha-Farnesene] | 44.9
CS(=O)(=O)Nc1ccc([N+](=O)[O-])cc1Oc1ccccc1 [Nimesulide] | > 20
O=[N+]([O-])c1c(Cl)c(Cl)c(Cl)c(Cl)c1Cl [Pentachloronitrobenzene] | > 90
COC(=O)[C@@H]1[C@H]2C[C@H]3c4[nH]c5ccccc5c4CCN3C[C@@H]2CC[C@@H]1O [Yohimbine] | 43.8
Cc1cc(C(C)(C)C)cc(C)c1CC1=NCCN1 [Xylometazoline hydrochloride] | 11
C=C(C)C(=O)Nc1ccc(Cl)c(Cl)c1 [Chloranocryl] | 55.5
C[C@]12CCC(=O)C=C1C=C[C@@H]1[C@@H]2CC[C@@]2(C)[C@H]1CC[C@@]21CCC(=O)O1 [Canrenone] | 34.1
CCC(=O)Nc1ccc(Cl)c(Cl)c1 [Propanil] | 92.4
